# miR122 inh: miR-122 suppressors via Renilla sensor increase, primary screen, cell-based, Huh7 psiCHECK-miR122, Renilla luciferase, single point | 48 h | activation, % at 12.5 µM | hit rate 0.14% among 340,000;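 active = mean activation of 30% or more, with every replicate also reaching 30%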;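 also: higher luciferase signal means stronger suppression of miR-122 activity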
# A number is an active result; n = inactive. The entries come from a sample that favours hits as a whole.
SMILES,miR122 inh
C[C@H](CO)N1C[C@H](C)[C@H](CN(C)C(=O)Nc2ccc3c(c2)OCO3)Oc2ncc(-c3cccc(C(F)(F)F)c3)cc2C1=O,33.1
C[C@@H]1CN([C@@H](C)CO)C(=O)c2cc(-c3cccc(C(=O)N(C)C)c3)cnc2O[C@@H]1CN(C)S(=O)(=O)c1ccc(F)cc1,n
C/C=C/c1ccc2c(c1)O[C@@H](CN(C)C(=O)c1cccnc1)[C@@H](C)CN([C@@H](C)CO)S2(=O)=O,n
CO[C@H]1CN(C)C(=O)c2cc(NC(C)=O)ccc2OC[C@@H](C)N(C(=O)c2ccccc2)C[C@@H]1C,n
C[C@@H]1CN([C@@H](C)CO)C(=O)c2cc(-c3cccc(F)c3)cnc2O[C@H]1CN(C)C(=O)C1CCOCC1,n
C[C@@H]1CN([C@H](C)CO)C(=O)c2cc(C#CC3(O)CCCC3)cnc2O[C@@H]1CN(C)S(C)(=O)=O,n
CC(C)NC(=O)N(C)C[C@H]1Oc2cc(C3=CCCCC3)ccc2S(=O)(=O)N([C@@H](C)CO)C[C@H]1C,n
C[C@@H]1CN([C@@H](C)CO)S(=O)(=O)c2ccc(C#Cc3ccncc3)cc2O[C@H]1CN(C)C(=O)C1CCCCC1,n
C[C@H]1CN([C@@H](C)CO)S(=O)(=O)c2ccc(C#Cc3ccncc3)cc2O[C@H]1CN(C)C(=O)C1CCCCC1,n
Cc1ccc(-c2cnc3c(c2)C(=O)N([C@H](C)CO)C[C@H](C)[C@@H](CN(C)C(=O)Cc2ccncc2)O3)cc1,n
CNC[C@@H]1Oc2cc(C#Cc3cccc(OC)c3)ccc2S(=O)(=O)N([C@@H](C)CO)C[C@@H]1C,48.7
Cc1ccc(-c2cnc3c(c2)C(=O)N([C@@H](C)CO)C[C@H](C)[C@@H](CN(C)C(=O)Cc2cccnc2)O3)cc1,n
CNC[C@@H]1Oc2cc(C#CCC3CCCC3)ccc2S(=O)(=O)N([C@@H](C)CO)C[C@H]1C,n
COc1ccc(NC(=O)N(C)C[C@@H]2Oc3ncc(C4=CCCC4)cc3C(=O)N([C@@H](C)CO)C[C@H]2C)cc1,n
CCc1ccc(NC(=O)CN2CCc3ccccc3C2)cc1,n
COc1cccc(C(=O)Nc2ccc3c(c2)C(=O)N(C)[C@@H]2CC[C@@H](CC(=O)NCc4ccc(F)cc4)O[C@@H]2CO3)c1,37
COc1cccc(-c2ccc3c(c2)O[C@@H](CN(C)C(C)=O)[C@@H](C)CN([C@H](C)CO)S3(=O)=O)c1,n
C/C=C/c1ccc2c(c1)O[C@H](CN(C)C(=O)Cc1ccccn1)[C@@H](C)CN([C@H](C)CO)S2(=O)=O,n
C[C@@H]1CN([C@H](C)CO)C(=O)c2cc(/C=C/c3ccccc3)cnc2O[C@H]1CN(C)C(=O)c1cccc(F)c1,n
CCC(=O)N(C)C[C@@H]1Oc2cc(C#C[C@H](C)O)ccc2S(=O)(=O)N([C@H](C)CO)C[C@H]1C,n
C[C@H](CO)N1C[C@H](C)[C@H](CN(C)C)Oc2ncc(C#CC3CC3)cc2C1=O,n
Cc1ccc(C)c(CSc2nnc(-c3cccnc3)o2)c1,n
COc1cccc(C#Cc2ccc3c(c2)O[C@@H](CN(C)S(=O)(=O)c2ccccc2F)[C@@H](C)CN([C@H](C)CO)S3(=O)=O)c1,n
C[C@H]1CN([C@@H](C)CO)C(=O)c2cc(/C=C/c3ccccc3)cnc2O[C@@H]1CN(C)C(=O)C1CCOCC1,n
CC(C)CC#Cc1cnc2c(c1)C(=O)N([C@@H](C)CO)C[C@@H](C)[C@H](CN(C)C(=O)CC1CC1)O2,n
SMILES,miR122 inh
C[C@@H]1CN([C@H](C)CO)C(=O)c2cc(C#CC3(O)CCCC3)cnc2O[C@H]1CN(C)S(=O)(=O)c1ccc(F)cc1,n
CC(C)NC(=O)Nc1ccc2c(c1)C(=O)N(C)[C@@H]1CC[C@H](CC(=O)NCC(F)(F)F)O[C@H]1CO2,37
COc1cccc(-c2ccc3c(c2)O[C@@H](CN(C)CC2CC2)[C@@H](C)CN([C@@H](C)CO)S3(=O)=O)c1,n
C[C@@H]1CN([C@@H](C)CO)S(=O)(=O)c2ccc(C#Cc3ccc(F)cc3)cc2O[C@H]1CN(C)S(=O)(=O)c1cn(C)cn1,n
O=[N+]([O-])c1ccc(O)c(/C=N/Nc2ccc(Cl)nn2)c1,45.8
C[C@@H]1CN([C@@H](C)CO)S(=O)(=O)c2ccc(-c3ccccc3)cc2O[C@H]1CN(C)Cc1ccccc1C(=O)O,n
C[C@H]1CN([C@@H](C)CO)C(=O)c2cccc(NC(=O)Nc3ccccc3)c2O[C@@H]1CN(C)Cc1ccc(C(=O)Nc2ccccc2N)cc1,n
Cc1ccc(S(=O)(=O)Nc2ccc3ccccc3c2)cc1,n
CCCC#Cc1ccc2c(c1)O[C@H](CN(C)C(=O)c1cccnc1)[C@H](C)CN([C@@H](C)CO)S2(=O)=O,n
COc1cccc(C#Cc2ccc3c(c2)O[C@@H](CN(C)C(=O)CN2CCOCC2)[C@@H](C)CN([C@H](C)CO)S3(=O)=O)c1,n
C[C@H](CO)N1C[C@H](C)[C@@H](CN(C)C(=O)Cc2ccncc2)Oc2cc(-c3cncnc3)ccc2S1(=O)=O,n
CO[C@@H]1CN(C)C(=O)c2ccc(NS(=O)(=O)c3ccc(C)cc3)cc2OC[C@H](C)N(C)C[C@@H]1C,n
CC(C)CC#Cc1cnc2c(c1)C(=O)N([C@@H](C)CO)C[C@@H](C)[C@@H](CN(C)C(=O)NC1CCCC1)O2,n
COc1ccccc1S(=O)(=O)N(C)C[C@H]1Oc2cc(/C=C/c3ccccc3)ccc2S(=O)(=O)N([C@H](C)CO)C[C@H]1C,n
COc1ccc(NS(=O)(=O)c2ccc3ccccc3c2)c2ncccc12,n
CCCNC(=O)N(C)C[C@@H]1Oc2cc(Br)ccc2S(=O)(=O)N([C@H](C)CO)C[C@H]1C,n
COc1cc2c(cc1OC)C(c1ccc(-c3ccc(Cl)c(Cl)c3)o1)=NCC2,44
C[C@@H]1CN([C@H](C)CO)S(=O)(=O)c2ccc(C#Cc3cccnc3)cc2O[C@@H]1CN(C)CC1CCOCC1,n
COCC#Cc1cnc2c(c1)C(=O)N([C@@H](C)CO)C[C@@H](C)[C@H](CN(C)C(=O)Nc1ccc(OC)cc1)O2,n
NC1=NC[C@@H](CC2CCCCC2)N1CCc1cc(C(F)(F)F)cc(C(F)(F)F)c1,35
C[C@@H]1CN([C@@H](C)CO)S(=O)(=O)c2ccc(C#CC3CC3)cc2O[C@@H]1CN(C)C(=O)C1CC1,n
COc1ccc(S(=O)(=O)N(C)C[C@@H]2Oc3cc(-c4ccccc4OC)ccc3S(=O)(=O)N([C@H](C)CO)C[C@H]2C)cc1,n
O=S(=O)(Nc1ccc2ccccc2c1)c1ccccc1,n
Cc1c(NC(=O)NC2CCCCC2)cccc1[N+](=O)[O-],n
C[C@H](CO)N1C[C@H](C)[C@H](CN(C)CC2CCOCC2)Oc2ncc(-c3cncnc3)cc2C1=O,n
COc1ccc(S(=O)(=O)N(C)C[C@@H]2Oc3cc(-c4ccccc4OC)ccc3S(=O)(=O)N([C@@H](C)CO)C[C@H]2C)cc1,n
COCC#Cc1ccc2c(c1)O[C@H](CN(C)C(=O)C1CCCCC1)[C@H](C)CN([C@@H](C)CO)S2(=O)=O,n
CCCCN1C=C(C(=O)OC)C(c2ccccc2C(F)(F)F)C(C(=O)OC)=C1,31
